Consider 19 compounds from ChEMBL document CHEMBL3988442, “University of Dundee, Small-Polar-MMV Screening Library” (2021).

Molecules are shown by their SMILES.

This assay has as its target AMP-activated protein kinase, AMPK (Homo sapiens) (UniProt P54646+O43741+P54619+Q9UGJ0+Q9Y478+Q13131+Q9UGI9). The assay is described as follows: AMP-dependent Kinase enzyme assay. An in vitro enzyme assay that detects ADP turnover that is directly proportional to AMPK activity. This uses naive AMPK that is activated during the assay with MK-8722. In kind it is functional. More on the design: scale not given: direction of the effect not stated beside the values. Particulars: 30 µM.
Turning to `Cn1cc(C(=O)NCc2ccc(OC3CCCCC3)nc2)ccc1=O`, the Percent Effect is -0.122%.

For `O=C(CCN1CCCCO1)N1CC[C@H](O)[C@@H](O)C1`, the Percent Effect is -7.38%.

For `CO[C@@H]1c2ccccc2C2(CCN(C(=O)CNS(C)(=O)=O)CC2)[C@H]1O`, the Percent Effect turned out to be 19.3%.

For `Cc1cc(N2Cc3cnn(CCO)c3C2)nc(-c2ccccc2O)n1`, the Percent Effect was 28.4%.

Consider `c1ccc2oc(C3CCN(Cc4ncon4)CC3)nc2c1`, for which the Percent Effect was -10.5%.

In the case of `CCCC1(CO)CCCN(C(=O)CNC(C)=O)C1` (centres undefined), the Percent Effect is -1.86%.

For the compound `COc1ccc(C(=O)NCC2CCCN(C3CCOCC3)C2)c(O)c1` (centres undefined), the Percent Effect stood at 14.3%.

On to `Clc1cc(NCc2nccs2)nc2[nH]ccc12`, for which the Percent Effect came to 15.1%.

With `CN(C)CCN(Cc1ccc(Cl)cc1)C(=O)c1ccn(C)c(=O)c1`, the Percent Effect was 6.12%.

As for `O=C(NCc1nnc2n1CCCC2)c1ccc(C2CCCO2)s1` (centres undefined), the Percent Effect is -8.64%.

`Cc1c(C(=O)N2CCC3(CCCNC3=O)C2)sc2nc[nH]c(=O)c12` (centres undefined): the Percent Effect came out at 13.6%.

Turning to `COc1ccc(N2CCC(NS(=O)(=O)N(C)C(C)C)CC2)cc1`, the Percent Effect turned out to be 13.8%.

Take `CCN(CC(=O)NC)C(=O)c1csc(Cc2ccccc2)n1`: the Percent Effect is -5.87%.

Regarding `CN(Cc1ccoc1)C(=O)C1CCN(C(=O)C2CCCC2)CC1`, the Percent Effect is -3.16%.

Regarding `CN1CCOC(CNCC(=O)NCCC2=CCCCC2)C1` (centres undefined), the Percent Effect is -9.7%.

Regarding `CC(C)Cn1ncc(C(=O)NS(=O)(=O)c2ccccc2)c1C1CC1`, the Percent Effect is 4.86%.

Take `CCN1CCN(c2ncnc3c2CCN(C(=O)C2CC2)C3)CC1`: the Percent Effect was -7.12%.

Consider `CNC(=O)Cc1ccc(NC(=O)NCc2ncc(C)s2)cc1`, for which the Percent Effect is -2.7%.

As for `c1ccc(C2CN(C3CC3)CC3(CCN(Cc4ncc[nH]4)CC3)C2)cc1` (centres undefined), the Percent Effect worked out at 6.22%.
